Only a selection was taken, and the strongest signals are over-represented in it overall.
Legend:
Test in all cases: glycan array binding signal (z-score within array); higher = stronger binding
Conditions in all cases: glycan notation: IUPAC condensed, linker removed
[1] = target: Fuc(a1-2)Gal(b1-3)GlcNAc(b1-3)Gal(b1-4)Glc
Procedure, shortened: (§1)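 Columns mapping to the same glycan were averaged after glycan names were converted to IUPAC-condensed notation. The data come from 3228 arrays in the Consortium for Functional Glycomics database, limited to those with an available protein sequence. Binding is reported as a within-array Z-score averaged across arrays of one protein sequence and across linkers.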

[2] = target: Fuc(a1-2)Gal(b1-3)GlcNAc6S
Procedure, shortened: as §1

[3] = target: Fuc(a1-2)Gal(b1-3)[Fuc(a1-4)]GlcNAc(b1-2)Man(a1-3)[Fuc(a1-2)Gal(b1-3)[Fuc(a1-4)]GlcNAc(b1-2)Man(a1-6)]Man(b1-4)GlcNAc(b1-4)[Fuc(a1-6)]GlcNAc(b1-4)[Fuc(a1-6)]GlcNAc
Procedure, shortened: as §1

[4] = target: Fuc(a1-2)Gal(b1-4)GlcNAc(b1-2)Man
Procedure, shortened: as §1

[5] = target: Fuc(a1-2)Gal(b1-4)GlcNAc(b1-3)[Fuc(a1-2)Gal(b1-4)GlcNAc(b1-6)]GalNAc
Procedure, shortened: as §1

[6] = target: Fuc(a1-2)Gal(b1-4)GlcNAc(b1-6)GalNAc
Procedure, shortened: as §1

[7] = target: Fuc(a1-2)Gal(b1-4)[Fuc(a1-3)]GlcNAc(b1-3)Gal(b1-4)[Fuc(a1-3)]GlcNAc(b1-3)Gal(b1-4)[Fuc(a1-3)]GlcNAc
Procedure, shortened: as §1

Fuc(a1-2)Gal6S(b1-4)Glc = target: Fuc(a1-2)Gal6S(b1-4)Glc
Procedure, shortened: as §1

[8] = target: Fuc(a1-2)[Gal(a1-3)]Gal(b1-4)GlcNAc(b1-3)[Fuc(a1-2)[Gal(a1-3)]Gal(b1-4)GlcNAc(b1-6)]GalNAc
Procedure, shortened: as §1

[9] = target: Fuc(a1-2)[Gal(a1-3)]Gal(b1-4)[Fuc(a1-3)]GlcNAc(b1-3)GalNAc
Procedure, shortened: as §1

[10] = target: Fuc(a1-2)[GalNAc(a1-3)]Gal
Procedure, shortened: as §1

[11] = target: Fuc(a1-2)[GalNAc(a1-3)]Gal(b1-3)GlcNAc(b1-3)GalNAc
Procedure, shortened: as §1

[12] = target: Fuc(a1-2)[GalNAc(a1-3)]Gal(b1-4)[Fuc(a1-3)]GlcNAc(b1-3)GalNAc
Procedure, shortened: as §1

[13] = target: Fuc(a1-3)[GalNAc(b1-4)]GlcNAc
Procedure, shortened: as §1

[14] = target: Gal(a1-3)Gal(b1-4)GlcNAc(b1-2)Man
Procedure, shortened: as §1

[15] = target: Gal(a1-3)Gal(b1-4)GlcNAc(b1-2)Man(a1-3)[Gal(a1-3)Gal(b1-4)GlcNAc(b1-2)Man(a1-6)]Man(b1-4)GlcNAc(b1-4)GlcNAc
Procedure, shortened: as §1

Gal(a1-4)Gal(b1-4)Glc = target: Gal(a1-4)Gal(b1-4)Glc
Procedure, shortened: as §1

Gal(b1-3)Gal = target: Gal(b1-3)Gal
Procedure, shortened: as §1

[16] = target: Gal(b1-3)GalNAc(b1-4)Gal(b1-4)Glc
Procedure, shortened: as §1

Gal(b1-3)GlcNAc(b1-2)Man = target: Gal(b1-3)GlcNAc(b1-2)Man
Procedure, shortened: as §1

[17] = target: Gal(b1-3)GlcNAc(b1-3)GalNAc
Procedure, shortened: as §1

[18] = target: Gal(b1-3)[Fuc(a1-4)]GlcNAc(b1-6)GalNAc
Procedure, shortened: as §1

Gal(b1-4)Gal = target: Gal(b1-4)Gal
Procedure, shortened: as §1

[19] = target: Gal(b1-4)GlcNAc(b1-2)Man(a1-6)[Man(a1-3)]Man(b1-4)GlcNAc(b1-4)GlcNAc
Procedure, shortened: as §1

[20] = target: Gal(b1-4)GlcNAc(b1-3)Gal(b1-3)GalNAc
Procedure, shortened: as §1

[21] = target: Gal3S(b1-4)[Fuc(a1-3)]Glc6S
Procedure, shortened: as §1

Gal3S6S(b1-4)GlcNAc = target: Gal3S6S(b1-4)GlcNAc
Procedure, shortened: as §1

Gal3S6S(b1-4)GlcNAc6S = target: Gal3S6S(b1-4)GlcNAc6S
Procedure, shortened: as §1

Gal6S(b1-4)GlcNAc6S = target: Gal6S(b1-4)GlcNAc6S
Procedure, shortened: as §1

GalNAc(a1-3)Gal = target: GalNAc(a1-3)Gal
Procedure, shortened: as §1

B1: TAL6-6LysM (Trichoderma atroviride) (protein)
chain: AASKLGVPQPAQRDQVNCQLYAVQPNDNCIDISSKNNITYAQLLSWNPSLSSTCSNLASLNSSSICVSNPKGTFSISSNTVGATDIATTTAPVPSPTLDQTTSRCAKYYQVSDGDDCSHLTAQFAITLKDFIFLNSEVWQNCTNLELGYYYCVEPVGYISTYPGYLPTATTKPFNQTSATSLPYDGDPWARFSSNSSVIPIANGTRVDCYSYVYVKNLTENLFADCWNMASMYEITREELVLWNPSLGNDGSSGSNLSGAEASQVASSIAIPTTAPSSITTNLYTYPCTVAANISYCVALVSSTGALPTNTAPPGPHASGEISNCTAWFAPEAYDTCKSILDIFEMSFANFYKMNPSVGPDCSGLAVGTNYCVSTYPNGEDPNDDWDGDDSIPSISPTGIITPTPTQSGMVSNCNKFYDVHSNDGCSAIASSQHVDLSSLYKWNPAIKTDCSGLQASVYVCIGILTTSMSTTSKLPTTTSKPSTTSKPPTGITTPTPTQSGMVKNCNKFYDVHSGDGCSAIASSQKVNLSSFYLWNPAVKTDCSGLQASVFVCIGTLTTSMSTTTSKLPTTTSKPSTTSKPPTGIITPTPTQNGMVKNCNKFYDVHSGDGCSAIASSQKVNLSSFYLWNPAVKTDCSGLQASVFVCVGTATTTTAAGITTPTPTQSGMVSGCNKFYDVHAGDGCSAIASSQKIALSSLYKWNPAVKTDCSGLQASVYICIGVGNAAAARVTGAAASFLEQKLISEEDLNSAVDHHHHHH
In the case of B1, the “glycan array binding signal (z-score)” value [1] is reported as -0.234, the “glycan array binding signal (z-score)” value [2] is reported as 0.906 and the “glycan array binding signal (z-score)” value [3] is reported as 0.449. For the same binder, the “glycan array binding signal (z-score)” value [4] was -0.377, the “glycan array binding signal (z-score)” value [5] was -0.205 and the “glycan array binding signal (z-score)” value [6] was 3.12. For the same binder, the “glycan array binding signal (z-score)” value [7] was 2.68, the “glycan array binding signal (z-score)” value (Fuc(a1-2)Gal6S(b1-4)Glc) was -0.385 and the “glycan array binding signal (z-score)” value [8] was -0.724. For the same binder, the “glycan array binding signal (z-score)” value [9] was 0.955, the “glycan array binding signal (z-score)” value [10] was -0.757 and the “glycan array binding signal (z-score)” value [11] was 0.204. The “glycan array binding signal (z-score)” value [12] was -0.108, the “glycan array binding signal (z-score)” value [13] was 2.99 and the “glycan array binding signal (z-score)” value [14] was 0.538. For the same binder, the “glycan array binding signal (z-score)” value [15] was 0.08, the “glycan array binding signal (z-score)” value (Gal(a1-4)Gal(b1-4)Glc) was 2.69 and the “glycan array binding signal (z-score)” value (Gal(b1-3)Gal) was -0.192. The “glycan array binding signal (z-score)” value [16] was -0.503, the “glycan array binding signal (z-score)” value (Gal(b1-3)GlcNAc(b1-2)Man) was 3.66 and the “glycan array binding signal (z-score)” value [17] was -0.729. For the same binder, the “glycan array binding signal (z-score)” value [18] was 1.02, the “glycan array binding signal (z-score)” value (Gal(b1-4)Gal) was -0.397 and the “glycan array binding signal (z-score)” value [19] was 0.445. The “glycan array binding signal (z-score)” value [20] was -0.573, the “glycan array binding signal (z-score)” value [21] was 2.96 and the “glycan array binding signal (z-score)” value (Gal3S6S(b1-4)GlcNAc) was 2.51. The “glycan array binding signal (z-score)” value (Gal3S6S(b1-4)GlcNAc6S) was 3, the “glycan array binding signal (z-score)” value (Gal6S(b1-4)GlcNAc6S) was -0.018 and the “glycan array binding signal (z-score)” value (GalNAc(a1-3)Gal) was 2.44.
